HP1b binding inh: HTS for Inhibitors of HP1-beta Chromodomain Interactions with Methylated Histone Tails; AlphaScreen HP1-beta / biotin-H3K9me3 peptide binding; AID 540317, 2011; Chromobox protein homolog 1 (Homo sapiens), P83916; actives 0.56% (n = 390,000); Potency, µM (titrated, usually from 114 µM), inactives show at the top dose activity change, negative = inhibition, actives largely listed as inhibitors; also: nearly all actives have a fitted effect of over 70% in size
Target sequence (P83916 whole entry, looked up): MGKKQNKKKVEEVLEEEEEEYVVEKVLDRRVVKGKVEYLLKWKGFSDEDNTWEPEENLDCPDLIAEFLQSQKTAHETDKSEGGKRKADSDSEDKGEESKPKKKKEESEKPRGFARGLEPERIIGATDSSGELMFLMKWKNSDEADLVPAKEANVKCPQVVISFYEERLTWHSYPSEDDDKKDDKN
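HP1-beta protein (50 nM final) preincubated 30 min at room temperature with biotinylated H3(1-18)K9me3 peptide (50 nM) in PBS pH 7.4, 0.01% Tween-20, then compound added for 30 min. AlphaScreen streptavidin donor/nickel chelate acceptor beads (10 ug/mL final), 30 min dark, luminescence read.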
BAZ2B block: qHTS Assay for Inhibitors of BAZ2B; Potency, µM (top dose mostly 114 µM), for inactives: at the highest dose activity change, negative = inhibition, hits mostly inhibitors; actives 4.4% (n = 360,000); AlphaScreen BAZ2B-H3K14Ac peptide displacement; Bromodomain adjacent to zinc finger domain protein 2B (Homo sapiens), Q9UIF8; also: % is scaled to controls: 0 for no effect and ±100 for the full control effect; nearly all actives have a fitted effect of over 60% in size
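AlphaScreen displacement: compounds (up to 110uM) incubated 30 min at room temperature with a preformed 50 nM BAZ2B/50 nM biotinylated H3K14Ac peptide complex in PBS pH 7.4 with Tween-20. Donor and acceptor beads at 10 ug/mL final added, 20 min light-protected before reading.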
Sfp inh: qHTS Assay for Inhibitors of Bacillus subtilis Sfp phosphopantetheinyl transferase (PPTase) | 4'-phosphopantetheinyl transferase ffp (Bacillus subtilis), Q9F4F7 | actives 3.5% (n = 310,000) | Potency, µM, for inactives: largest response in the series, negative = inhibition, actives largely listed as inhibitors | Biochemical Sfp PPTase activity, qHTS;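 also: the enzyme is Sfp with the accession as filed and its product quenches rhodamine fluorescence; 0% = enzyme reaction without inhibitor and -100% = no enzyme wells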
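Sfp 15 nM + cpd, 15 min RT; start w/ rhodamine-CoA 5 uM, BHQ-2-YbbR 12.5 uM (final); 50 mM Hepes pH 7.6, 10 mM MgCl2, 0.01% NP-40, 0.01% BSA; read 525/598 nm at 0 and 30 min.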
JMJD2A Tudor inh: qHTS Assay for Inhibitors of JMJD2A-Tudor Domain; AlphaScreen JMJD2A-Tudor / H3K4me3 peptide binding; Potency, µM (top dose mostly 114 µM), for inactives: top-dose activity change, negative = inhibition, most hits filed as inhibitors; actives 4.4% (n = 390,000); AID 504339, 2011; also: % is scaled to controls: 0 for no effect and ±100 for the full control effect; nearly all actives have a fitted effect of over 50% in size
G9a inh: qHTS Assay for Inhibitors of Histone Lysine Methyltransferase G9a | G9a H3K9 monomethylation, AlphaScreen, 2 h | actives 8.8% (n = 350,000) | Histone-lysine N-methyltransferase EHMT2 (Homo sapiens), Q96KQ7 | Potency, µM (series often up to 102 µM), without a hit: top-dose activity, negative = inhibition, usual class: inhibitors | AID 504332, 2011; also: % is scaled to controls: 0 for no effect and ±100 for the full control effect; nearly all actives have a fitted effect of over 75% in size
Target sequence (Q96KQ7 913-1193 limits assumed): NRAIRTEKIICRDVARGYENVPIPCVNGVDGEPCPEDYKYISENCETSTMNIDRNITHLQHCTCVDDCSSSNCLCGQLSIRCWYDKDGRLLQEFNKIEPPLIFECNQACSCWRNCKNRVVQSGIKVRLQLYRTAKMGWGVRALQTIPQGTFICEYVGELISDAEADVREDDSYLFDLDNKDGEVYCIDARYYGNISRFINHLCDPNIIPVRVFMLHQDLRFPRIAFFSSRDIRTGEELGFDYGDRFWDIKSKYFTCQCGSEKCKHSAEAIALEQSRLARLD
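Signal arises when biotinylated H3K9 peptide, once monomethylated, bridges streptavidin donor and antibody-captured acceptor beads. Enzyme at 20 nM was preincubated 15 min with test compounds; peptide 500 nM and SAM 20 uM then reacted for 2 h.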
L3MBTL1 inh: qHTS Assay for the Inhibitors of L3MBTL1; Lethal(3)malignant brain tumor-like protein 1 (Homo sapiens), Q9Y468; actives 0.66% (n = 230,000); AID 485360, 2010; Potency, µM (titrated, usually from 57.1 µM), inactives show top-dose activity, negative = inhibition, usual class: inhibitors; AlphaScreen L3MBTL1–H3K9me1 peptide binding; also: % is scaled to controls: 0 for no effect and ±100 for the full control effect; nearly all actives have a fitted effect of over 60% in size
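First, the protein-peptide complex forms for 30 min at room temperature (L3MBTL1 50 nM, biotinylated H3K9me1 peptide 75 nM). Next, compounds are pin-transferred and incubated 30 min. Finally, AlphaScreen beads are added and read after 30 min.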
Starred values were filed as active, the others as inactive; ? = inconclusive; / = not tested or not shown; [ ] = another dose, or the depositor's remark. An excerpt weighted towards active compounds, which were near 12% of everything screened. Calls follow the shape of the dose curve; as a rule, active = well fitted curve in the direction sought with a large enough effect; inconclusive = small, poorly fitted or top-dose-only effect, or another doubt; inactive = no such curve, though single readings can be large; an effect the other way counts as inactive or inconclusive. Potency is read from the fitted curve at half-maximal effect.

SMILES	HP1b binding inh	BAZ2B block	Sfp inh	JMJD2A Tudor inh	G9a inh	L3MBTL1 inh
COc1ccc(CCNC(=O)c2c(C)nc3ccccn23)cc1OC	38%	-14%	-3%	-4%	/	-2%
CC1=C(C(=O)OCC2CCCO2)C(c2ccccc2)C2=C(CCCC2=O)N1 (stereo not drawn)	36%	-10%	26%	-8%	4%[59 µM]	/
NS(=O)(=O)c1ccc(NC(=S)NNC(=O)c2ccc(Br)o2)cc1	22%	-11%	25%	-8%	8.9µM*	/
COc1cc(/C=C/C=C2/CC/C(=C/C=C/c3ccc(O)c(OC)c3)C2=O)ccc1O	?	/	/	56µM*	/	/
O=C(Nc1ccc2nc(SCc3ccccc3)sc2c1)c1ccccc1F	50%	-4%	/	-3%	0%[59 µM]	/
COc1ccc(NC(=O)C(OC(=O)CNC(=O)c2ccccc2)c2ccccc2)c(C)c1 (stereo not drawn)	/	/	/	-18%	/	/
CCOC(=O)c1ccc(N2CCN(c3cc(C)ccc3C)CC2)c(N)c1	3%	?	?	?	45µM*	/
COc1cccc(N2CCN(C(=O)c3cc4cc(Cl)ccc4[nH]3)CC2)c1	-3%	-37%	7%	?	71µM*	/
COc1ccc(CCN(Cc2cccs2)S(=O)(=O)c2ccc(-n3cnnn3)c(OC)c2)cc1OC	33%	3%	19%	-20%	-2%[12.7 µM]	/
O=C(CSc1nnc(-c2ccccc2Cl)o1)N1CCCc2ccccc21	46%	16%	/	10%	-25%[59 µM]	/
CCc1nnc(NC(=O)c2cc(Cl)ccn2)s1	51%	20µM*	-25%	16µM*	79µM*	/
Cc1nc(SCc2ccc(O)c([N+](=O)[O-])c2)n[nH]1	11%[57 µM]	-4%	?	?	6.3µM*	7%
CCc1nnc(NC(=O)C2Cc3ccccc3CN2S(=O)(=O)c2ccc(C)cc2)s1 (stereo not drawn)	0%	?	-1%	?	40µM*	-3%
C=C1C2CC[C@@]3(C)C(c4ccoc4)OC(=O)C[C@@]13OC1CC(OC(C)=O)C(C)(C)C(CC(=O)OC)[C@@]12C (stereo partly drawn)	/	/	1%	/	-42%[2.33 µM]	/
COc1ccccc1CN1CC[C@@]2(CCCN(C(=O)c3cccn3C)C2)C1	/	/	2%	/	6%[12.7 µM]	/
CO[C@H]1/C=C/O[C@@]2(C)Oc3c(C)c(O)c4c(O)c(c(C=NN5CCN(C)CC5)c(O)c4c3C2=O)NC(=O)/C(C)=C\C=C\[C@H](C)[C@H](O)[C@@H](C)[C@@H](O)[C@@H](C)[C@H](OC(C)=O)[C@@H]1C	?	?	/	-36%	-23%[12.7 µM]	-10%
O=C(NCc1ccccc1)c1ccc(NC(=O)c2nsc3ccccc23)cc1	15%[57 µM]	4%	/	-6%	5%[59 µM]	/
Cc1ccccc1OCC(=O)OCC(=O)Nc1ccc(Cl)cn1	31%	3%	/	-14%	-4%[2.33 µM]	-1%
COc1ccc(NC(=O)CSc2nc(-c3ccc(OC)cc3)[nH]c2-c2ccc(OC)cc2)cc1	13%	-4%	/	-24%	-4%[59 µM]	/
COc1ccc(-n2c(=O)c(C)nc3cnc(Nc4ccccc4)nc32)cc1	/	/	17%	/	-2%[12.7 µM]	/
CCn1cc(C(=O)NCCCN(C)C)c(=O)c2cc(F)c(N3CCN(C)CC3)cc21	30%	2%	20%	-8%	35µM*	-15%
Oc1ccc2ccccc2c1/C=N/Nc1nnc(-c2ncc[nH]2)c2ccccc12	3%	-1%	10%	?	7%[12.7 µM]	/
CC1CCCN(c2oc(-c3cccc4ccccc34)nc2C#N)C1 (stereo not drawn)	-4%	-31%	7%	4%	-50%	0%
Cc1oc2ccc(Br)cc2c(=O)c1-c1nn[nH]n1	6%	56µM*	-4%	?	?	7%
Cc1cccn2c(=O)c3cc(C(=O)NCc4ccccc4)c(=N)n(CCCN4CCOCC4)c3nc12	17%	/	/	-26%	/	/
SMILES	HP1b binding inh	BAZ2B block	Sfp inh	JMJD2A Tudor inh	G9a inh	L3MBTL1 inh
CCC(=O)NC1=C(Cl)C(=O)C(NC(=O)CC)=C(Cl)C1=O	4µM*	45µM*	0.56µM*	4µM*	0.25µM*	-22%
O=C(O)c1c(Cl)nc2ccccn12	44%	/	14%	3%	?	3%
CC(C)Oc1ccc(C(=O)Nc2nc3ccccc3[nH]2)cc1	46%	2%	22%	-2%	24%	/
CCc1nnc(NC(=O)C2CCCN2S(=O)(=O)c2ccc(C)cc2)s1 (stereo not drawn)	46%	4%	16%	-5%	-39%	12%
COc1ccc(C2NC(=O)CS2)cc1 (stereo not drawn)	30%	-2%	-9%	-6%	-12%[59 µM]	3%
CCC(Cc1ccccc1)NC(=O)CCNS(=O)(=O)c1cc(Br)cnc1N (stereo not drawn)	21%	-5%	18%	-11%	9%	/
CC(C)(C)C(=O)CNCC(=O)C(C)(C)C	48%	-6%	-10%	2%	40µM*	16%
COc1ccc(N2CCN(C(CNC(=O)C(=O)NC3CC3)c3ccco3)CC2)cc1 (stereo not drawn)	30%	-25%	/	-6%	45µM*	11%
O=P1(O)Oc2c(-c3ccccc3)cc3ccccc3c2-c2c(c(-c3ccccc3)cc3ccccc23)O1	/	/	6%	/	/	/
Cc1[nH]n(-c2ccccc2)c(=O)c1N=Nc1ccc(C(=O)O)cc1	4%	-38%	2%	?	79µM*	/
CCOc1cc(N2CCOCC2)c(OCC)cc1NC(=O)c1cc(S(=O)(=O)N2CCOCC2)ccc1Cl	-16%	?	/	?	50µM*	-12%
CCOC(=O)C1CCN(c2nc3ccccc3n2CC(=O)c2ccccc2)CC1	15%	-13%	0%	-8%	27%	-9%
CCOC(=O)c1c(NC(=O)C(C)Oc2ccc(Cl)c(C)c2)sc2c1CCCC2 (stereo not drawn)	-23%	-34%	/	-8%	3.2µM*	/
CCn1nc(C)cc1-c1nnc(Sc2ncc([N+](=O)[O-])s2)n1C	19%	-12%	45µM*	?	6.3µM*	/
CN(C)CCCN(C(=O)COc1ccc(Cl)cc1)c1nc2ccc(F)cc2s1	40%	16%	-23%	-9%	56µM*	/
O=C1C2C3C=CC(CC3)C2C(=O)N1c1ccccc1[N+](=O)[O-] (stereo not drawn)	5%	-11%	56µM*	-15%	?	/
Cc1cc(S(=O)(=O)N2CCC(N3CCCCC3)CC2)ccc1-n1cnnn1	32%	?	1%	-12%	50µM*	-27%
COc1ccc(C(=O)Nc2ccc(S(=O)(=O)N3CCCC3)cc2)cc1[N+](=O)[O-]	14%	2%	-12%	-10%	/	/
CCN(CCNCC(O)COCc1ccc(Cl)cc1)c1cccc(C)c1 (stereo not drawn)	40µM*	20µM*	10µM*	0.89µM*	7.9µM*	-20%

Screens from PubChem BioAssay.
